TEAD-YAP block – TEAD-YAP interaction inhibition; HEK-TIYL cells, TEAD-Gal4/YAP UAS-luciferase luminescence; inhibition, % at 9.12 µM; 1.4% of 640,000 active; in the data active = inhibition above about 32%;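 note: 0% = median of test compound wells and 100% = reference inhibitor wells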
MITF primary – blocks human microphthalmia-associated transcription factor; O75030; inhibition, % at 2.6 µM; AlphaScreen MITF homodimerization, bead proximity signal; 0.91% of 650,000 active; in the data active = inhibition above about 50%;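 note: 0% = vehicle wells with protein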
GPR151 activ – activates the human receptor GPR151 | 1% of 650,000 active | Q8TDV0 | activation, % at 11.2 µM | PathHunter beta-arrestin GPR151 cells, luminescence; in the data active = activation above about 4.9%;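 note: 0% = median of compound wells and 100% = cells with positive control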
FBW7 act – human FBW7 E3 ligase activation, primary screen; AlphaScreen FBW7–phospho-cyclin E peptide binding, activator screen; Q969H0; 0.13% of 650,000 active; normalized activity (activation), % at 26.1 µM; in the data active = normalized activity above about 1.9%;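 note: purified mutant Fbw7 with reduced substrate affinity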
Target sequence (Q969H0 whole entry, looked up): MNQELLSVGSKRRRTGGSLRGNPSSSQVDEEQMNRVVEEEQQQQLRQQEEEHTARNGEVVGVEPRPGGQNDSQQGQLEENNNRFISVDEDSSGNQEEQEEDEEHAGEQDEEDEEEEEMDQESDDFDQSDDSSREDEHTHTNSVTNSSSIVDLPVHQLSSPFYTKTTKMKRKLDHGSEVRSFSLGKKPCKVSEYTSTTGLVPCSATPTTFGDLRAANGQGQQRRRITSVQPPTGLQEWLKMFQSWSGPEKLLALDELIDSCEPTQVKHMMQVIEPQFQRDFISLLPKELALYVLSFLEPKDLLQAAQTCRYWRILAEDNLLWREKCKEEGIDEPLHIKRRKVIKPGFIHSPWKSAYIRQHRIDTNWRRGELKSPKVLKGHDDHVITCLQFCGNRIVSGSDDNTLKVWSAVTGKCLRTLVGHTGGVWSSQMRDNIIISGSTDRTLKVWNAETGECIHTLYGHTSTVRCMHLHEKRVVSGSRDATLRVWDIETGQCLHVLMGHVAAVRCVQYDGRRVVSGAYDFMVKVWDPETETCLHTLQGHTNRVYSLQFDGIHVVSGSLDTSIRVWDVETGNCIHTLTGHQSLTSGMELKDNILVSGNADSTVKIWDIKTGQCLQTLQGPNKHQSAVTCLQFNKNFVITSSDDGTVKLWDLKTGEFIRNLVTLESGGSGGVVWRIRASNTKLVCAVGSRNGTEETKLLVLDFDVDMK
MITF inh conf – confirmation of human MITF inhibitors. AlphaScreen MITF homodimerization, biotin/His-MITF beads. shares compounds with MITF primary. AID 1259372. 16% of 4,700 active. inhibition, % at 2.6 µM;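 active = inhibition above a cutoff derived from the DMSO control wells, cut at about 28% in these data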;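 note: 0% = MITF dimer wells with DMSO only; inhibitors lower the bead chemiluminescence by keeping MITF from dimerizing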
AS interf DR – counter-screen: compounds optically interfering with AlphaScreen | shares compounds with MITF primary | AlphaScreen optical interference counterscreen, cell-free | IC50, µM | 6% of 480 active; call rule not given here
AlphaScreen intf2 – optically interferes with AlphaScreen signal; shares compounds with MITF primary; 7.6% of 4,700 active; LysRS AlphaScreen counterscreen, signal interference, triplicate; inhibition, % at 2.6 µM;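 active = inhibition above a cutoff derived from the DMSO control wells, cut at about 30% in these data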
* = called active by the depositor; i = inactive; . = no result shown; ! = repeats disagree. Hits are enriched below; roughly 3.5% of the tested compounds scored in any of these assays.

SMILES | TEAD-YAP block | MITF primary | GPR151 activ | FBW7 act | MITF inh conf | AlphaScreen intf2 | others
COc1cc(CN2CCCC(C(=O)N3CCCCCC3)C2)cc(OC)c1OC (stereo unspecified) | 0 | 61* | 0 | 0 | -7 | -9
CCCCCOc1ccc(NC(=O)C(=O)NCC2CCCO2)cc1 (stereo unspecified) | -6 | 13 | -1 | 1 | . | .
CC(C)OC(=O)C1=C(N)OC2=C(C(=O)CCC2)C1c1ccc(F)c(F)c1 (stereo unspecified) | 0 | 9 | -1 | 0 | . | .
COc1cccc(C(=O)N/N=C(\C)CC(=O)Nc2ccc(Br)cc2)c1 | -1 | 9 | 0 | 1 | . | .
Clc1cc2c(c3ncccc13)OCN(C1CCCC1)C2 | 66* | 97* | 0 | -1 | 99* | 101*
CCCCc1nc2ccccc2c(NC(=O)CN2CCN(C(=O)c3ccco3)CC2)c1CCC | -4 | 65* | -2 | 0 | -5 | 12
COc1ccc(OC)c(NC(=O)c2ccc3c(=O)n(-c4cc(OC)ccc4OC)c(=S)[nH]c3c2)c1 | 3 | 13 | -1 | 0 | . | .
Cc1ccc(C)c(NNC(=O)C(=O)NNc2cc(C)ccc2C)c1 | -2 | 51* | 1 | 0 | 2 | -4
Cc1ccc(-c2nnc(-c3ccccc3C)o2)cc1 | -33 | 6 | -3 | 0 | . | .
O=C(Nc1ccc(Oc2ccc(Cl)cc2)cc1)c1cccnc1 | 5 | 10 | 1 | 0 | . | .
c1ccc2c(c1)OCC(c1nc3c(-c4ccncc4)cncc3[nH]1)O2 (stereo unspecified) | -4 | 61* | 0 | 0 | 39* | 10 | AS interf DR=>6.5
O=C(NCC1CCCO1)C(=O)Nc1nccs1 (stereo unspecified) | -6 | 99* | 2 | 0 | -4 | -1
COc1ccc(-c2c(Nc3cccc(F)c3)c(=O)c2=O)cc1 | 11 | 0 | -1 | 0 | . | .
COc1cccc(C=O)c1OCCCCN1CCN(C)CC1 | 8 | 66* | 1 | 0 | -2 | 1
O=C(COC(=O)/C=C/c1ccco1)NCc1ccco1 | -3 | 63* | -2 | 0 | 64* | -1 | AS interf DR=>6.6
CCOC(=O)COc1ccc(C=O)cc1OCC | 1 | 76* | 3 | 0 | 4 | 12
COCc1ccc(CN2CCOc3ccc(C(C)(O)CN(C)C)cc3C2)o1 (stereo unspecified) | 4 | 11 | 0 | 0 | . | .
N#CCCN1CCN(S(=O)(=O)c2ccccc2Br)CC1 | 4 | 78* | 1 | 0 | -7 | 6
Cc1cc(Br)ccc1OCCn1cncn1 | 3 | 68* | 2 | 0 | 9 | 12
CCCCCNc1nc(-c2ccco2)c2c(c1C#N)CCCC2 | -2 | -5 | 1 | 0 | . | .
O=C(NCc1ccco1)C1CC(c2ccccc2F)=NO1 (stereo unspecified) | 5 | 2 | 1 | 0 | . | .
COC(=O)c1nnc(N2CCN(C)CC2)c2ccccc12 | 17 | 7 | 0 | 0 | . | .
Cc1ccc(C)c(NC2=C(N3CCOCC3)C(=O)c3ccccc3C2=O)c1 | 8 | -1 | 1 | 0 | . | .
CN(C)c1cccc(C(=O)N2N=C(C(F)F)CC2(O)C(F)F)c1 (stereo unspecified) | 9 | 75* | -1 | 1 | 13 | 19
CCCCc1nc2ccccc2c(NC(=O)CN(CCCC)CCCC)c1CCC | -7 | 83* | 2 | 0 | 15 | -10
SMILES | TEAD-YAP block | MITF primary | GPR151 activ | FBW7 act | MITF inh conf | AlphaScreen intf2 | others
Oc1ccc(CNc2cccc(F)c2)c2cccnc12 | 55* | 62* | -1 | -1 | 98* | 100*
CN(C)CCNC(=S)N1CCN(S(=O)(=O)c2ccccc2[N+](=O)[O-])CC1 | 7 | 73* | 4 | 0 | -2 | 9
CCCNc1nc(NCC)nc2c1ncn2C1CCCCC1 | 1 | 69* | 0 | 0 | 2 | 5
Cc1ccc(CSc2nnc(-c3ccncc3)n2CCCN(C)C)cc1 | 8 | 72* | 0 | 0 | 7 | 5
COC(=O)c1ccc(CN(C)C2CCN(C)CC2)cc1 | -5 | 57* | 0 | 0 | 11 | 16
O=C(COC(=O)/C=C/c1ccco1)COC(=O)/C=C/c1ccco1 | 6 | 78* | -1 | 0 | 63* | -15 | AS interf DR=>7.1
Cc1ccc(C)c(CN2CCC(c3nc4ccccc4[nH]3)CC2)c1 | 10 | -7 | -2 | 0 | . | .
O=C1CC(N2CCN(S(=O)(=O)c3ccccc3F)CC2)C(=O)N1c1ccccc1F (stereo unspecified) | 1 | 79* | -1 | 0 | -14 | 4
CCOC(=O)c1cnc2ccc(OC)cc2c1Nc1ccccc1 | 9 | -3 | 1 | 0 | . | .
CCC(C)C(=O)NCc1nnc2n1CCN(C/C=C/c1ccco1)CC2 (stereo unspecified) | 7 | 60* | 1 | 0 | 77* | -8 | AS interf DR=>6.5
Cc1cc(C)c(OCC(O)CN2CCN(Cc3ccc4c(c3)OCO4)CC2)c(C)c1 (stereo unspecified) | -1 | 52* | -1 | 0 | -5 | -7
Cc1nn(C)c(C)c1CCC(=O)N1CCN(c2ncccn2)CC1 | -2 | 72* | -1 | 0 | 9 | 14
FC(F)(F)c1ccccc1CN1CCN(C2CCCC2)CC1 | 6 | 64* | 3 | 0 | -5 | -2
C=C(C)CN(CC)C(=O)C1CCN(Cc2cc(OC)c(OC)c(OC)c2)CC1 | 5 | 56* | 1 | 0 | 10 | 14
O=C(CNCc1cccnc1)Nc1ccc(C2CCCCC2)cc1 | 0 | 59* | 1 | 0 | 8 | 12
O=C(Nn1c(=S)[nH]c2ccccc2c1=O)c1ccccc1 | -15 | -11 | 0 | 0 | . | .
Cc1nc(N2CCCCC2)sc1C(=O)c1ccc(Sc2nncn2C)c([N+](=O)[O-])c1 | 2 | -7 | 1 | 0 | . | .
CCCOC(=O)c1ccc(NC(=O)c2ccc(Cl)c(Cl)c2)cc1 | -4 | 4 | 1 | 0 | . | .
CCOc1cccc(OCCCNCCCOC)c1 | 1 | 89* | 1 | 0 | -6 | 14
c1cc2c(cc1CN1CCN(C3CCCCCC3)CC1)OCO2 | 1 | 65* | 0 | 1 | -2 | 4
O=C1c2cccnc2C(=O)N1c1ccc(Br)cc1 | 7 | 58* | -2 | -1 | 6 | 20
Cc1cc(NC(=O)CN2CC(C)CC(C)C2)nc2c1c(=O)oc1ccccc12 (stereo unspecified) | 7 | -12 | 4 | 0 | . | .
COC(=O)c1cc(S(=O)(=O)Nc2cc(OC)ccc2OC)c[nH]1 | 8 | 14 | 3 | 0 | . | .
Fc1cccc(CN2CCC(N3CCN(c4ccccc4)CC3)CC2)c1 | -2 | 77* | 0 | 0 | 1 | 11
Cc1nnc(NC(=O)CN2CCOCC2)s1 | -6 | -8 | 1 | 0 | . | .
